Data from PubChem BioAssay AID720530 (The Scripps Research Institute Molecular Screening Center, 2013).
Out of some 1,000 compounds screened, about 260 (26%) were called active. Only a sample is shown. A number with no mark means an inactive call. Rule as the data show it: active = inhibition above about 21%; inactive = the rest.

Each compound was assayed against E3 ubiquitin-protein ligase UHRF1 (Homo sapiens) (UniProt Q96T88) (assay: blockers of UHRF1 binding to methyl-oligo – biochemical, TR-FRET, human UHRF1, counter-screen for MBD2 inhibitor project (AID 720530;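 also: UHRF1 SRA domain binding a labeled hemimethylated CpG hairpin DNA; 0% = vehicle only and 100% = reference inhibitor with vehicle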)). Conditions: UHRF1 binding to methylated oligonucleotide, at 4.4 µM, stronger effect = higher value.
Chain of E3 ubiquitin-protein ligase UHRF1 (Homo sapiens) (Q96T88 whole entry, looked up, the tested form may be a part): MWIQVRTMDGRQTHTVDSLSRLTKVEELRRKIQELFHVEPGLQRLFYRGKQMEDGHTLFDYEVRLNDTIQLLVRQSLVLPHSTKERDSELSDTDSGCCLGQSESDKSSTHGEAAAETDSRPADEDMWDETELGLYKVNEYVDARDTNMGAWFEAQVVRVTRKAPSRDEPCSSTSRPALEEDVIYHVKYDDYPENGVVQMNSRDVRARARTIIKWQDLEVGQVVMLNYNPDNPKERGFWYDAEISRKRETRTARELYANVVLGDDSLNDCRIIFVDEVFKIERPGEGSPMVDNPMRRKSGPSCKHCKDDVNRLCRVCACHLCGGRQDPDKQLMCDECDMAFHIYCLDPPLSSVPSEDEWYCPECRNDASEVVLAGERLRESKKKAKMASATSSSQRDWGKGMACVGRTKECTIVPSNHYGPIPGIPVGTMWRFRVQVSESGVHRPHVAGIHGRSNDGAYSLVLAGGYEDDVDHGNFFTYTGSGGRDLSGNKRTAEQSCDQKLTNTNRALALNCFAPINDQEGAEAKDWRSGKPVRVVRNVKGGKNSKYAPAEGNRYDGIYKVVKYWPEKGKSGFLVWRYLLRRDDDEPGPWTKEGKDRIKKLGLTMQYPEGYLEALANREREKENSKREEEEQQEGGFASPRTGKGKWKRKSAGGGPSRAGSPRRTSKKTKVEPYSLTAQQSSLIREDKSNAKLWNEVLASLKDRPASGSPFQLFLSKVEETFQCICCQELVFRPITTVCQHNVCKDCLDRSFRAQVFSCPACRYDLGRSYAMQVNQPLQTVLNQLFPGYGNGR

Compound | inhibition
O=C1NC(=O)N(Cc2ccco2)C(=O)/C1=C\c1ccc(-c2ccc(F)cc2)o1 | 12.8%
Cc1cc(/C=C2/C(=O)NC(=O)N(Cc3ccco3)C2=O)c(C)n1-c1ccc(C(=O)O)cc1 | 15.7%
COc1ccc(N2C(=O)/C(=C/c3ccco3)C(=O)NC2=S)cc1 | 97.2% (active)
